# Data taken from PubChem BioAssay (EPA / NIEHS).
# The source made the active and inactive calls. How the source made its calls: active means hit-call score of the fitted dose curve at least 0.9, where 1 is the maximum; inactive means score below 0.9.
# Read-out: Early growth response protein 1 (EGR1) transcription factor, EGR1 (gene 1958)
# Test: LTEA_HepaRG_EGR1: Life Technologies and Expression Analysis (LTEA) Assay for Early growth response protein 1 (EGR1) transcription factor using HepaRG (AID 2283490)
# Conditions: mRNA level, 48 h; actives raise or lower the signal
# Description: LTEA_HepaRG is a cell based, multiplexed-readout assay that uses HepaRG, a human liver cell line, with measurements taken at 48 hours after chemical dosing on a 96-well plate.LTEA_HepaRG_EGR1 is one of 102 assay component(s) measured in the LTEA HepaRG cell culture assay. It is a marker of Cell proliferation, survival, death.Data from the assay component LTEA_HepaRG_EGR1 was analyzed into 1 endpoint. This assay endpoint, LTEA_HepaRG_EGR1, was analyzed with bidirectional fitting relative to DMSO as the negative control and baseline of activity. Using a type of inducible reporter, measures of mRNA induction for gain or loss-of-signal activity can be used to understand regulation of transcription factor activity. To generalize the intended target to other relatable targets, this assay endpoint is annotated to the dna binding intended target family, where the subfamily is zinc finger.
# A total of 1060 chemcials from the ToxCast library were tested in eight-point concentration-response experiments. Cell culture and cytotoxicity assays were conducted at Thermo Fisher Scientific's Custom Services facility (Madison, WI). A single lot of human HepaRG cells (Thermo Fisher Scientific, Frederick, MD) was used for the cell culture experiments. 96-well format collagen type I coated plates of human HepaRG cells were prepared using established methods. Briefly, cryopreserved HepaRG cells were thawed, plated at a density of approximately 100,000 cells/well in HepaRG Thaw, Plate, and General Purpose media (HPRG770, Thermo Fisher Scientific), and incubated for 48 hours. 0.5% DMSO was selected as vehicle control to balance the requisite need of DMSO in HepaRG cultures to maintain differentiation (for example, baseline metabolism, proportions of hepatocytes vs. cholangiocytes), while enabling further hepatic receptor pathway activation (for example, PXR and CAR) in response to chemical exposure. 48 hours after plating, the culture medium was replaced with HepaRG Serum-Free Incudtion Media. Cells were exposed to each test chemical in duplicate and maintained in CO2 incubators for another 48 hours. Chemical plates were thawed to room temperature and 200x concentrations of treatment groups were prepared. 8-point conentration-reponse curves were made with the highest exposure at 100 uM, followed by half-log dilutions, all in 0.5% DMSO. Each test plate contained variouse controls, induction positive controls (1mM phenobarbital), cytotoxicity positive controls ([…] aflatoxin B1), vehicle controls (0.5% DMSO), and total lysis controls (0.5% DMSO). Cell morphology images were taken using an Essen IncuCyte FLR automated microscope, with six 96-well plates imaged in about 24 minutes. Images were captured and exported and JPEG files. Spent culture media was transfered to black-well plates for the LDH assay, and remaining media was sorted at -80 C for later use. Cells were treated with RLT buffer and frozen until shipped for gene expression analysis. Total RNA was isolated from the cell suspension in 75 uL of Buffer RLT (Qiagen, Germantown, MD 20874) by Quintiles/Expression Analysis (Durham, NC) using a custom isolation procedure. Total RNA from each plate well was transferred to a preamplification plate. Fluidigm's 96.96 Dynamic ArrayTM (Fluidigm, Amsterdam, the Netherlands) technology was used for gene expression analyses by quantitative reverse transcription polymerase chain reaction (qRT-PCR, performed by Quintiles/Expression Analysis, Durham, NC)89. Standard TaqManTM Assays (Applied Biosystems/ThermoFisher Scientific, Foster City, CA) were used to assess the expression of 93 genes selected based on their selectivity and sensitivity to important hepatic receptors known to be modulated by environmental chemicals; importance in human hepatocyte functionality; and hepatotoxicity. […]
Compound,outcome,AC50
CCOC(=O)c1ccc(C2CCC(NC[C@H](O)COc3ccc(O)c(NS(C)(=O)=O)c3)CC2)cc1 (stereo not given in full),inactive,
Nc1cccc(N)c1,inactive,
CC/C(=C\C(=N/O)C(N)=O)C(C)[N+](=O)[O-] (stereo not given),inactive,
Cc1ccc(S(=O)(=O)O)cc1C,inactive,
CNCc1ccc(NC(=O)c2c[nH]c3c2C(=O)CCC3)cc1,inactive,
CCCCC(CC)COC(=O)c1ccc(C(=O)OCC(CC)CCCC)cc1 (stereo not given),inactive,
CCCCCCCCCCCCc1ccccc1,inactive,
CCCCCCCCO,inactive,
O=C(NS(=O)(=O)/C=C/c1ccccc1)c1ccc(F)cc1Cl,inactive,
COCCOc1cc2cc(C(=O)NC3CCN(C(C)C)CC3)n(CC(=O)Nc3ccc(Cl)cn3)c2cn1,inactive,
O=C1CCC(N2C(=O)c3ccccc3C2=O)C(=O)N1 (stereo not given),inactive,
CCCCCCc1ccc(O)cc1O,inactive,
Nc1nc2ncc(CNc3ccc(C(=O)N[C@@H](CCC(=O)O)C(=O)O)cc3)nc2c(=O)[nH]1,inactive,
CC(C)=CCCC(C)=CC=O,inactive,
CC(C)c1cccc(C(C)C)c1N1C(=O)c2ccc(O)cc2C1=O,,86.2 µM (active)
Nc1ccc(Nc2ccccc2)cc1,inactive,
CC(C)CC(C)(O)C#CC(C)(O)CC(C)C (stereo not given),inactive,
COC(=O)c1ccccc1O,inactive,
CC(O)CN(CCN(CC(C)O)CC(C)O)CC(C)O (stereo not given),,12.6 µM (active)
COC(=O)c1c(Cl)c(Cl)c(C(=O)OC)c(Cl)c1Cl,inactive,

Compound,outcome,AC50
Cn1c(=O)cc(Oc2ccc(F)cc2F)c2cnc(NCC(C)(C)O)nc21,inactive,
CC[C@H]1CC[C@H](NCc2cc3c(cc2OC)[C@H]2C[C@H]2C(=O)N3C)[C@H](c2ccccc2)N1,inactive,
O=C(O)CCN(C1(C(=O)NO)CCCC1)S(=O)(=O)c1ccc(Oc2ccc(F)cc2)cc1,inactive,
O=C(OC[C@H]1O[C@@H](OC(=O)c2cc(O)c(O)c(OC(=O)c3cc(O)c(O)c(O)c3)c2)[C@H](OC(=O)c2cc(O)c(O)c(OC(=O)c3cc(O)c(O)c(O)c3)c2)[C@@H](OC(=O)c2cc(O)c(O)c(OC(=O)c3cc(O)c(O)c(O)c3)c2)[C@@H]1OC(=O)c1cc(O)c(O)c(OC(=O)c2cc(O)c(O)c(O)c2)c1)c1cc(O)c(O)c(OC(=O)c2cc(O)c(O)c(O)c2)c1,inactive,
Fc1ccccc1[C@@H](F)COC1CCC(Nc2ncnc3[nH]ncc23)CC1 (stereo not given in full),,14.3 µM (active)
O=C(CCCCCCCCc1cccnc1)N1CCC(C=C(c2ccccc2)c2ccccc2)CC1,,12.2 µM (active)
CC1(C)C(=O)N(Br)C(=O)N1Br,inactive,
C=CC(=C)CCC=C(C)C,inactive,
CCc1cc(SCc2sc(-c3ccc(C(F)(F)F)cc3)nc2CN2CCN(c3ccc(OC)cc3)CC2)ccc1OCC(=O)O,,51.9 µM (active)
CCn1nc(Cc2ccccc2)cc1C1CCN(C[C@H]2C[C@H](N(C)[C@@H](C(=O)O)C(C)C)C[C@@H]2c2cccc(F)c2)CC1,inactive,
COC(=O)CC(=O)OC,inactive,
CCN(C(=O)c1cc(C)cc(OC[C@H](C)Nc2ccncc2)c1)C(C)C,inactive,
CC(C)=CCC/C(C)=C/CO,inactive,
Cc1ccc(C)c(O)c1,inactive,
C=CCCCCCCCCC(=O)O,inactive,
CC[C@H]1OC(=O)[C@H](C)[C@@H](O[C@H]2C[C@@](C)(OC)[C@@H](O)[C@H](C)O2)[C@H](C)[C@@H](O[C@@H]2O[C@H](C)C[C@H](N(C)C)[C@H]2O)[C@](C)(O)C[C@@H](C)C(=O)[C@H](C)[C@@H](O)[C@]1(C)O,inactive,
CCOC(=O)COc1ccc2c(c1)CC(NCC(O)c1cccc(Cl)c1)CC2 (stereo not given),inactive,
CCOCCO,inactive,
CCC(C)(C)C(=O)O[C@H]1C[C@@H](C)C=C2C=C[C@H](C)[C@H](CC[C@@H]3C[C@@H](O)CC(=O)O3)[C@H]21,inactive,
Cc1ccc(O)cc1,inactive,
